This is a sample that favours compounds with a hit; in the whole collection about 8% have one here.
MCF10A rereplic = A quantitative high throughput screen for small molecules that induce DNA re-replication in MCF 10a normal breast cells. AID 624296, 2012. MCF 10A DNA re-replication, Hoechst nuclear intensity, 48 h. 350,000 compounds, 2.9% hits. Potency, µM (titrated, usually from 46.1 µM), inactives show top-dose activity, positive = re-replication, most hits filed as activators; note: % of control where 0% means no effect; nearly all actives have a fitted effect of over 50% in size
HT1080NT lethal = qHTS for induction of synthetic lethality in tumor cells producing 2HG: qHTS for the HT-1080-NT fibrosarcoma cell line; HT-1080-NT fibrosarcoma viability, CellTiter-Glo ATP luminescence, 48 h; Potency, µM (titrated, usually from 46.1 µM), without a hit: top-dose activity, negative = less viability, hits mostly cytotoxic; 360,000 compounds, 1.6% hits;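 note: NT is the 2HG producing partner of a matched IDH1 knockdown line; 0% = DMSO-treated cells and -100% = media-only wells without cells; nearly all actives have a fitted effect of over 55% in size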
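Compounds were tested in concentration-response format on HT-1080-NT cells for 48 hours at 37 degrees C. Cell viability came from CellTiter-Glo luminescence; curves were classified by r2, response magnitude and activity.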
HT1080 IDH1KD tx = qHTS for induction of synthetic lethality in tumor cells producing 2HG: qHTS for the HT-1080-IDH1KD cell line; HT-1080 IDH1 knockdown viability, ATP luminescence, 48 h; 360,000 compounds, 2% hits; Potency, µM (series often up to 46.1 µM), for inactives: at the highest dose activity, negative = toxicity, hits mostly cytotoxic; AID 686971, 2013;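 note: 0% = DMSO wells and -100% = cell-free medium wells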
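HT-1080-IDH1KD cells (IDH1 knocked down), 750/well in RPMI with 5% FBS, treated with compound 48 h at 37 degrees C. Viability by CellTiter-Glo luminescence, normalised to DMSO and no-cell wells; concentration-response curves classed.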
KB-3-1 cytotox = qHTS assay for MDR1-selective chemotherapeutics: Primary screen using the parental adenocarcinoma cell KB-3-1; 400,000 compounds, 1.4% hits; KB-3-1 viability, CellTiter-Glo ATP luminescence, 72 h; AID 1347075, 2019; Potency, µM (series often up to 46.1 µM), most hits filed as cytotoxic; note: % is set by controls: 0 for no effect and ±100 for the full control effect; nearly all actives have a fitted effect of over 60% in size
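Here the drug-naive KB-3-1 line serves as comparator for MDR sub-line selectivity; cells received compound titrations, 72 h at 37 °C, then CellTiter-Glo readout.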
SW480 rereplic = A quantitative high throughput screen for small molecules that induce DNA re-replication in SW480 colon adenocarcinoma cells; SW480 DNA re-replication, Hoechst DNA content imaging, 48 h; Potency, µM (highest dose often 46.1 µM), without a hit: at the highest dose re-replication activation, usual class: activators; 340,000 compounds, 1.8% hits; note: % of control where 0% means no effect; nearly all actives have a fitted effect of over 55% in size
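SW480 cells exposed to compounds for 48 hr at 37 C, 5% CO2, then Hoechst-stained 40 min. Nuclear DNA content imaged by fluorescence scanning (405 nm excitation, 500-530 nm emission); re-replication scored as increased high-intensity nuclei.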
KB-V1 cytotox = qHTS assay for MDR1-selective chemotherapeutics: Primary screen using the drug-selected MDR subline cells KB-V1; KB-V1 MDR cells viability, CellTiter-Glo, 72 h; AID 1347076, 2019; Potency, µM (top dose mostly 46.1 µM), most hits filed as cytotoxic; 400,000 compounds, 3.4% hits; note: % is set by controls: 0 for no effect and ±100 for the full control effect; nearly all actives have a fitted effect of over 60% in size
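Potencies derive from concentration-effect curves fitted to normalized luminescence (CellTiter-Glo) of KB-V1 cells treated for 72 h at 37 degrees C in phenol-red-free DMEM containing 10% FBS.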
The depositor's hits bear a star; i = inactive; ? = inconclusive; · = no result given. Calls come from the whole dose curve; as a rule, active = well fitted curve in the direction sought with a large enough effect; inconclusive = small, poorly fitted or top-dose-only effect, or another doubt; inactive = no such curve, though single readings can be large; an effect the other way counts as inactive or inconclusive. Potency is the fitted concentration of half-maximal effect.

SMILES	MCF10A rereplic	HT1080NT lethal	HT1080 IDH1KD tx	KB-3-1 cytotox	SW480 rereplic	KB-V1 cytotox
CCCCN=C1SC(C(=O)Nc2sc3c(c2C(=O)OC)CCC3)C(N)=C1C(=O)N1CCOCC1 (stereo not given)	20.6µM*	-11.1%	3.5%	i	353.8%	i
CCc1nnc(NC(=O)c2ccc(S(=O)(=O)N3CCCCCC3)cc2)s1	13.9%	?	-3.4%	i	1.4%	i
COc1ccccc1NC(=S)NCc1ccc2c(c1)cc(C)n2C	?	2.4%	-24.1%	i	?	i
CCOC(=O)c1c(NC(=O)CN2C(=O)NC3(CCCCC3)C2=O)sc(C)c1-c1ccc(C)cc1	?	-2.6%	-9.3%	?	·	20.6µM*
CCN(CC)S(=O)(=O)c1ccc(OC)c(NC(=O)c2cc([N+](=O)[O-])ccc2Cl)c1	1.1%	-8.5%	-14.6%	18.4µM*	0.2%	i
COc1ccc(CCN2CC(C(=O)NCCc3ncccc3C)CCC2=O)cc1 (stereo not given)	·	8.8%	-0.3%	i	·	i
Cc1ccc(CN2CCOCCS2(=O)=O)cc1	·	·	·	i	·	i
CC1CC(C)(C)CC2(C1)NC(=O)N(CC(=O)NC1CCCc3ccccc31)C2=O (stereo not given)	0.6%	8.8%	4.0%	i	-0.6%	20.6µM*
Cc1cccc(C)c1OCCNC(=O)C(=O)NCc1ccco1	2.91µM*	1.64µM*	2.59µM*	1.46µM*	2.91µM*	?
COc1ccc(CNCc2c(C(=O)O)c(C)n(Cc3ccccc3C)c2C)cc1OC	·	·	·	i	·	i
CCOC(=O)N1CCC2(CC1)OC(=O)C(C)=C2C(=O)NCc1ccccc1OC	·	·	·	i	·	i
Cc1ccc(S(=O)(=O)N2C[C@H]3[C@H]4C(=O)N(c5ccccc5)C(=O)[C@H]4C[C@H](OC(=O)Nc4c(C)noc4C)[C@@]3(O)C2)cc1	·	8.7%	17.4%	i	·	i
COc1cccc2c(=O)c(SC(F)(F)C(F)C(F)(F)F)c(C)[nH]c12 (stereo not given)	?	?	20.6µM*	?	16.4µM*	i
O=C(Nc1ccc(F)cc1)C(Sc1nnc2ccccn12)c1ccccc1 (stereo not given)	-67.7%	7.6%	1.0%	i	7.4%	5.8µM*
COc1cccc(-n2c(=O)c3c(C)c(C)sc3n(CC(=O)NCCc3ccc(OC)c(OC)c3)c2=O)c1	·	·	·	i	·	i
c1ccc(CCNc2cc(-c3ccc4ccccc4c3)nc3ccnn23)nc1	·	15.4%	15.2%	i	·	i
COc1ccc(CNC(=O)C2(C)Cc3c(-c4ccc5c(c4)OCO5)ccnc3O2)cc1OC (stereo not given)	·	-15.7%	?	i	·	i
O=C(C1CN(C(=O)c2cc3cc(Cl)ccc3o2)c2ccccc2O1)N1CCCCC1 (stereo not given)	?	0.3%	-14.7%	?	1.3%	20.6µM*
CCOc1ccc(CCN2C(=S)N([C@@H](Cc3ccc(O)cc3)CN3CCC[C@@H]3CN3C(=S)NC[C@@H]3Cc3ccccc3)C[C@@H]2Cc2ccc(O)cc2)cc1	·	?	?	?	·	i
CCCN1CNc2c(c(=O)[nH]c(=S)n2CCc2ccc(OC)cc2)C1	·	-0.2%	18.9%	·	·	·
CC(C)c1ccc(OCC(O)CNC(C)c2ccccc2)cc1 (stereo not given)	-18.6%	23.1µM*	18.4µM*	?	20.5%	i
CN(C1=C(NC(=O)c2ccccc2)C(=O)c2ccccc2C1=O)C1CCS(=O)(=O)C1 (stereo not given)	23.1µM*	?	-24.3%	?	?	?
COc1cc(O)c(CC=C(C)C)c(O)c1C(=O)CCc1ccc(O)cc1	6.51µM*	-23.7%	?	i	?	i

From PubChem
